{"source": "paper PMC5540273", "about": "(PLoS ONE, 2017);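 note: kd values determined as follow-up on hits from a single-replicate KINOMEscan panel screen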"}
{"test_system": "ADCK4", "units": {"Kd": "nM"}}
{"smiles": "Cc1cc(NCC(c2ccccc2)c2ccccc2)nc(NCc2ccc(C(F)(F)F)cc2)n1", "note": "[GW497681]", "Kd": 2300}
{"smiles": "Cl.Oc1ccc(-c2nc(-c3ccccc3)[nH]c2-c2ccncc2)cc1", "note": "[SB-428218]", "Kd": "> 10000"}
{"smiles": "CCn1c(-c2cccnc2O)nc2cnccc21", "note": "[SB-736715]", "Kd": "> 10000"}
{"test_system": "AURKA", "units": {"Kd": "nM"}}
{"smiles": "C[C@@H]1CCCCN1c1cc(-c2ccc3c(N)n[nH]c3c2)nc(N)n1", "note": "[GSK2258759]", "Kd": "> 10000"}
{"smiles": "Nc1ncnc2[nH]c(-c3ccccc3)nc12", "note": "[AH5015]", "Kd": "> 10000"}
{"smiles": "COc1cc(Nc2nccc(N3CCC(NC(=O)Nc4cc(C)ccc4C)C3)n2)cc(OC)c1OC", "note": "(stereo not shown) [GSK1379762]", "Kd": 1100}
{"smiles": "COc1ccccc1CNC(=O)c1cc(C(=O)c2ccccc2C)c[nH]1", "note": "[GSK364507]", "Kd": "> 10000"}
{"smiles": "Fc1cc(Cl)ccc1Nc1ccnc2cc(-c3ccc(CN4CCCCC4)o3)ccc12", "note": "[GW560116]", "Kd": "> 10000"}
{"smiles": "Clc1cc(Cl)cc(Nc2ccnc(Nc3cc(Cl)cc(Cl)c3)n2)c1", "note": "[GSK175726]", "Kd": "> 10000"}
{"smiles": "COc1cc2ncnc(Nc3ccc4nc(-c5ccccc5)[nH]c4c3)c2cc1OC.Cl", "note": "[GW282450]", "Kd": 2300}
{"test_system": "AURKB", "units": {"Kd": "nM"}}
{"smiles": "Cn1cncc1-c1ccc2ncnc(Nc3ccc(OCc4ccccc4)cc3)c2c1", "note": "[GW320571]", "Kd": "> 10000"}
{"smiles": "Cn1ccc2ncnc(Oc3ccc(Nc4nc5ccccc5[nH]4)cc3)c21", "Kd": 59}
{"smiles": "COc1ccc(CNC(=O)NC2CCN(c3ccnc(Nc4cc(OC)c(OC)c(OC)c4)n3)C2)cc1", "note": "(stereo not shown) [GSK1379748]", "Kd": 330}
{"smiles": "O=C(Nc1ccc2c(c1)OCO2)NC1CCN(c2ccnc(Nc3ccc(F)cc3)n2)C1", "note": "(stereo not shown) [GSK1379724]", "Kd": 6900}
{"smiles": "Cn1ccc2ncnc(Oc3ccc(NC(=O)Nc4ccccc4)cc3)c21", "Kd": 110}
{"smiles": "COc1cc(Nc2nccc(N3CCC(NC(=O)Nc4cc(C)ccc4C)C3)n2)cc(OC)c1OC", "note": "(stereo not shown) [GSK1379762]", "Kd": 240}
{"smiles": "Cc1ccc(C(=O)Nc2ccc(Nc3ccnc4cc(-c5ccccn5)ccc34)cc2O)cc1.Cl", "note": "[GW440146]", "Kd": 290}
{"test_system": "AURKC", "units": {"Kd": "nM"}}
{"smiles": "Cn1ccc2ncnc(Oc3ccc(NC(=O)Nc4ccccc4)cc3)c21", "Kd": 110}
{"smiles": "COc1cc(Nc2nccc(N3CCC(NC(=O)Nc4cc(C)ccc4C)C3)n2)cc(OC)c1OC", "note": "(stereo not shown) [GSK1379762]", "Kd": 200}
{"smiles": "COc1cccc(-c2cc(-c3c[nH]nc3-c3ccccn3)ccn2)c1", "note": "[GW680338]", "Kd": "> 10000"}
{"smiles": "Cc1ccc(C(=O)Nc2ccc(Nc3ccnc4cc(-c5ccccn5)ccc34)cc2O)cc1.Cl", "note": "[GW440146]", "Kd": 500}
{"smiles": "COc1cc2ncn(-c3cc(OCC4CCCO4)c(C(N)=O)s3)c2cc1OC", "note": "(stereo not shown) [GSK204607]", "Kd": "> 10000"}
